20 compounds from PubChem BioAssay AID709 (SRMLSC, 2007) can be followed below.

Hit rate of the full screen: of about 65,000 compounds, about 3,600 (5.5%) were called active. Only a selection was taken, and actives are over-represented in it overall. Unmarked numbers belong to inactive results.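 The calls were made as follows: active = at 10 µM, mean starting fluorescence two-fold or more over control wells; inactive = the rest.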

The assay can be described thus: intrinsic fluorescence of library compounds, ex339/em460 – biochemical, MLSMR library, data from DPM-DC assay, artefact control, profiling panel (AID 709).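 Also: signal is the first read of a kinetic run.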 To be noted: compound autofluorescence, ex339/em460 nm, NADH buffer; at 10 µM; hits give high values.
On to `CCOC(=O)c1c(-c2ccccc2)oc2ccc(OC(=O)N(C)C)cc12`, for which the fluorescence fold increase was 3.72 (active).

For the compound `COc1ccc(C(=O)CC2C(=O)N(C)C(=O)N(C)C2=O)cc1`, the fluorescence fold increase is 1.08.

In the case of `COc1ccc(CCn2c(O)c(C=NC3CC3)c(=O)[nH]c2=O)cc1OC`, the fluorescence fold increase is 1.06. `N[C@@H](Cc1c[nH]c2ccccc12)c1nnc(SCc2c(F)cccc2Cl)o1`: the fluorescence fold increase was 1.15. To `OC(CNC1CCCCC1)c1ccccc1` (stereo not given) belongs 1.04; to `CCOC(=O)c1c(N)n(Cc2ccccc2)c2nc3ccccc3nc12`, 4.96 (active); to `CCOC(=O)C(O)(c1ccc(NC(=O)c2ccco2)c(OC)c1)C(F)(F)F` (stereo not given), 1.11. Regarding `CCC/C(=N\O)c1c[nH]c2ccccc12`, the fluorescence fold increase is 1.08. With `CC1(C)C(c2ccccc2)=NC(c2cccnc2)=[N+]1[O-]` the figure was 1.1; with `CCOC(=O)CC1=C(C(=O)OCC)C2(C(=O)N1)C(C(=O)OC)=C(N)Oc1ccccc12` (stereo not given), 1.12. To `COC(=O)COc1cc(C)cc2oc(=O)c3c(c12)CCCC3` belongs 2.2 (active); to `O=C(c1cc(-c2ccncc2)nc2ccccc12)N1CCC2(CC1)OCCO2`, 1.11. Regarding `O=C(c1cc2nc(-c3ccccc3)cc(-c3ccccc3)n2n1)N1CCC2(CC1)OCCO2`, the fluorescence fold increase is 2.35 (active). On to `Cc1cccc(-n2c(C)nc3cc(C(=O)N4CCC5(CC4)OCCO5)ccc32)c1`, for which the fluorescence fold increase is 1.13. For the compound `CCOC(=O)C1=C(C)OC(N)=C(C(=O)OC)C12C(=O)Nc1ccc(Br)cc12` (stereo not given), the fluorescence fold increase is 1.1. With `CN1CCN(C(=O)COc2ccc(C(C)(C)C)cc2Br)CC1` the figure was 1.12.

Turning to `CCc1cccc2c(C#N)cn(CC(=O)N3CCOCC3)c12`, the fluorescence fold increase was 1.27. To `O=C(O)C1CSC(c2cccnc2)N1` (stereo not given) belongs 1.05; to `CC1=C(C(=O)Nc2ccccc2)SCCO1`, 1.08; to `CCOC(=O)c1c(C)c(C(=O)N2CCC3(CC2)OCCO3)c(C)n1CC`, 1.05.
